hcDAF12 agonist: H. contortus DAF-12 nuclear receptor activators, primary screen, cell-based, luminescence, HEK293, lit1-tk-luc reporter; HEK293 hcDAF-12 lit1-tk-luc reporter; 0% DMSO, 100% Δ7-dafachronic acid; activation, % at 6.8 µM; 370,000 tested, 1.4% active; AID 652067, 2013;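 active = activation above the mean of all tested compounds plus 3 SD, cut at about 5.5% in these data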;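 note: 100% = response to 3 µM Δ7-dafachronic acid high control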
hgDAF12 agonist: H. glycines DAF-12 receptor agonists, primary screen, cell-based, luminescence, HEK293, GAL4 fusion, UAS-luciferase; Nuclear hormone receptor DAF-12 (Heterodera glycines), GAL4 fusion; HEK293 GAL4-hgDAF12 UAS-luciferase reporter, agonist luminescence; normalized to butyrate control; activation, % at 6.8 µM; 370,000 tested, 1.8% active; AID 687014, 2013;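 active = activation above a cutoff set at the mean of all screened compounds plus 3 SD, cut at about 10% in these data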;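 note: 0% = DMSO wells and 100% = sodium butyrate wells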
DAX1 inh-1: DAX1 (NR0B1) inhibitors, primary screen, cell-based, HEK293, Gal4-DAX1, luciferase luminescence | 340,000 tested, 0.99% active | Nuclear receptor subfamily 0 group B member 1 (Homo sapiens), P51843 | HEK293 Gal4-DAX1 luciferase reporter | AID 504766, 2011 | inhibition, % at 6.75 µM;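 active = inhibition above the mean over all tested compounds plus 3 SD, cut at about 4.2% in these data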;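 note: 0% = DAX1-transfected cells with DMSO and 100% = empty-vector control cells with DMSO; inhibition shows as a rise in luminescence from relieved DAX1 repression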
Target sequence (P51843 207-470 limits assumed): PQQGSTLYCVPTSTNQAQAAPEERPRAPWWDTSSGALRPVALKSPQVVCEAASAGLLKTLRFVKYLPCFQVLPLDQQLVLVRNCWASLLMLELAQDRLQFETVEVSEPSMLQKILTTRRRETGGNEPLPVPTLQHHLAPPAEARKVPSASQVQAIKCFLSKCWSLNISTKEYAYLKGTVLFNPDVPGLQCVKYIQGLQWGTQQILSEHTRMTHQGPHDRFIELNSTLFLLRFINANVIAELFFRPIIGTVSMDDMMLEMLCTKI
ssDAF12 agonist: S. stercoralis DAF-12 nuclear receptor activators, primary screen, cell-based, luminescence, HEK293, GRIP1 co-expression, lit1-tk-luc; activation, % at 6.8 µM; HEK293 ssDAF-12/GRIP1 lit1-tk-luc reporter; % of 3 µM dafachronic acid response; 370,000 tested, 1% active; Nuclear hormone receptor DAF-12 (Strongyloides stercoralis);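 active = activation above the mean over all tested compounds plus 3 SD, cut at about 0.9% in these data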;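 note: 0% = DMSO-only wells and 100% = 3 µM delta7-dafachronic acid wells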
DAX1 inh-2: DAX1 (NR0B1) inhibitors on StAR promoter, primary screen, cell-based, luminescence, SF-1 (NR5A1), full-length DAX-1; HEK293T StAR-luciferase reporter, SF-1/DAX-1 repression relief; 370,000 tested, 1.1% active; inhibition, % at 6.8 µM; AID 652010, 2013;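 active = inhibition above the mean over all tested compounds plus 3 SD, cut at about 3.6% in these data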;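 note: 0% = DAX-1 cells with DMSO and 100% = cells lacking DAX-1 with DMSO; higher inhibition means more luminescence from relief of DAX-1 repression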
Numbers without * were called inactive. Sampled rows, rich in hits. Any-hit rate of the full collection: about 4.1%.

What do the screens show for `C[C@H](O)[C@@H]1C(=O)N2CCc3c([nH]c4c(-c5ccccc5)cccc34)[C@@H]2C[C@@H]1N(C)C(=S)NCCc1ccccc1`?
hcDAF12 agonist: 1; hgDAF12 agonist: 3; ssDAF12 agonist: -1; DAX1 inh-2: 1

Results for O=Cc1ccc2noc(-c3ccc(Cl)cc3)c2c1 ?
hcDAF12 agonist: 6.5*; hgDAF12 agonist: 9; DAX1 inh-1: 0; ssDAF12 agonist: -1; DAX1 inh-2: 1

Results for CCCCC(=O)c1ccc(O)cc1 ?
hcDAF12 agonist: 2; hgDAF12 agonist: 0; DAX1 inh-1: -1; ssDAF12 agonist: -1; DAX1 inh-2: 0

How did COC(=O)NNC(=O)c1ccccc1OC do in these assays?
hcDAF12 agonist: 6.2*; hgDAF12 agonist: -1; DAX1 inh-1: 1; ssDAF12 agonist: -1; DAX1 inh-2: 1

What do the screens show for `COc1ccccc1C(=O)NC(=Nc1nc2ccccc2o1)NC(=O)c1ccccc1OC`?
hcDAF12 agonist: 5.9*; hgDAF12 agonist: 1; DAX1 inh-1: -2; ssDAF12 agonist: 0; DAX1 inh-2: 1

What do the screens show for `COc1cccc(C(=O)Nc2ccc3[nH]ncc3c2)c1`?
hcDAF12 agonist: 5; hgDAF12 agonist: 11*; DAX1 inh-1: 3; ssDAF12 agonist: 0; DAX1 inh-2: 2

Results for O=C(NC1=NCCS1)Nc1ccccc1 ?
hcDAF12 agonist: 3; hgDAF12 agonist: 11*; DAX1 inh-1: 1; ssDAF12 agonist: 0; DAX1 inh-2: 3

How did N#Cc1ccc(-c2nc3c4ccccc4ccn3c2Cc2cccc(Cl)c2)cc1 do in these assays?
hcDAF12 agonist: 3; hgDAF12 agonist: 11*; ssDAF12 agonist: -1; DAX1 inh-2: 0

What do the screens show for `CCOc1cc(C2Nc3ccccc3C(=O)N2c2ccccc2)c(Br)cc1OCC(=O)O` (centres undefined)?
hcDAF12 agonist: 1; hgDAF12 agonist: 2; DAX1 inh-1: -1; ssDAF12 agonist: -1; DAX1 inh-2: 1

Results for CCC1(CC)NC(=O)N(CC(=O)N2CCc3ccccc32)C1=O ?
hcDAF12 agonist: 3; hgDAF12 agonist: 1; DAX1 inh-1: 1; ssDAF12 agonist: -1; DAX1 inh-2: 0

How did CC(O)CNc1ncnc2nc[nH]c12 (centres undefined) do in these assays?
hcDAF12 agonist: -1; hgDAF12 agonist: 3; DAX1 inh-1: 2; ssDAF12 agonist: -1; DAX1 inh-2: -1

How did CCn1cc([N+](=O)[O-])c(C(=O)NCc2ccc3c(c2)OCO3)n1 do in these assays?
hcDAF12 agonist: 1; hgDAF12 agonist: 0; DAX1 inh-1: 4.9*; ssDAF12 agonist: -1; DAX1 inh-2: 0

What do the screens show for `CCOc1cc(OCC)cc(C(=O)N2CCC[C@H]2C(=O)N2CCC[C@H]2C(=O)NCc2ccc(F)cc2F)c1`?
hcDAF12 agonist: -1; hgDAF12 agonist: 0; ssDAF12 agonist: -1; DAX1 inh-2: 1

Results for CCOC(=O)[C@]12CCCC3=C1N(CCC3)C(=O)[C@@H](CC(=O)NCCCN1CCCC1=O)C2 ?
hcDAF12 agonist: 1; hgDAF12 agonist: 1; ssDAF12 agonist: -1; DAX1 inh-2: 0

Results for COC(=O)[C@]12C[C@H](CC(=O)N3CCC(c4ccccc4)CC3)C(=O)N(Cc3ccc(Cl)cc3Cl)C1=C[C@H](C(C)C)O[C@@H]2C1CC1 ?
hcDAF12 agonist: 2; hgDAF12 agonist: 0; ssDAF12 agonist: -1; DAX1 inh-2: 1

How did Cc1cccc(CN2CCN(C3CN(Cc4cn(Cc5ccc(C(F)(F)F)cc5)nn4)S(=O)(=O)C3)CC2)c1 (centres undefined) do in these assays?
hcDAF12 agonist: -3; hgDAF12 agonist: -1; ssDAF12 agonist: -2; DAX1 inh-2: -2

Results for Cc1cccc(OCC(=O)Nc2cc(C)ccc2O)c1 ?
hcDAF12 agonist: 2; hgDAF12 agonist: 2; DAX1 inh-1: 0; ssDAF12 agonist: 1.1*; DAX1 inh-2: -1

Results for CCCCOCCCNC(=O)C[C@@H]1C(=O)N2CCCC3=C2[C@@]1(C(=O)OCC)CCC3 ?
hcDAF12 agonist: 1; hgDAF12 agonist: 1; ssDAF12 agonist: -2; DAX1 inh-2: 1

Results for O=C(CNC(=O)c1ccco1)Nc1ccc(N2CCCCCC2)cc1 ?
hcDAF12 agonist: 0; hgDAF12 agonist: 10; DAX1 inh-1: 4.7*; ssDAF12 agonist: -1; DAX1 inh-2: 1

What do the screens show for `CN(C)C(=O)N1CCN(c2nc(-c3ccccc3)cs2)CC1`?
hcDAF12 agonist: 0; hgDAF12 agonist: 10; DAX1 inh-1: 4.6*; ssDAF12 agonist: -1; DAX1 inh-2: 1

Results for CCc1cc2c(nc1CC)CCCN2C ?
hcDAF12 agonist: 0; hgDAF12 agonist: 3; ssDAF12 agonist: -1; DAX1 inh-2: 0

What do the screens show for `N#Cc1ccccc1NC(=O)CN1C(=O)NC2(CCCC2)C1=O`?
hcDAF12 agonist: 5; hgDAF12 agonist: -1; DAX1 inh-1: 4.7*; ssDAF12 agonist: -1; DAX1 inh-2: 0

What do the screens show for `Cc1occc1C(=O)Nc1cc(C(C)(C)C)on1`?
hcDAF12 agonist: 4; hgDAF12 agonist: 12*; DAX1 inh-1: 2; ssDAF12 agonist: 0; DAX1 inh-2: 4.2*

How did COc1ccc(C(=O)O/N=C(\N)c2ccccn2)cc1 do in these assays?
hcDAF12 agonist: -2; hgDAF12 agonist: -6; DAX1 inh-1: -3; ssDAF12 agonist: -2; DAX1 inh-2: 0

Results for O=C(CCn1nnc2ccccc21)N1CCN(c2ccccc2)CC1 ?
hcDAF12 agonist: -1; hgDAF12 agonist: 5; DAX1 inh-1: 0; ssDAF12 agonist: -1; DAX1 inh-2: 0

What do the screens show for `COC(=O)Nc1ccc(OCc2ccccc2)cc1`?
hcDAF12 agonist: 1; hgDAF12 agonist: 6; DAX1 inh-1: 2; ssDAF12 agonist: -1; DAX1 inh-2: 2

Results for O=C(CSc1cccs1)Nc1cccc2ccccc12 ?
hcDAF12 agonist: 5; hgDAF12 agonist: 11*; DAX1 inh-1: 1; ssDAF12 agonist: 0; DAX1 inh-2: 2

Results for O=C(CSc1nnc(-c2ccccn2)o1)Nc1ccccc1Cl ?
hcDAF12 agonist: 2; hgDAF12 agonist: 11*; DAX1 inh-1: 0; ssDAF12 agonist: 0; DAX1 inh-2: 2

Results for CC(=Nc1cccc(O)c1)c1sc2ccccc2c1O ?
hcDAF12 agonist: 3; hgDAF12 agonist: 8; DAX1 inh-1: 3; ssDAF12 agonist: 1.5*; DAX1 inh-2: 2

What do the screens show for `C[C@H](O)[C@@H]1CN2CCc3c([nH]c4c(-c5ccc6c(c5)OCO6)cccc34)[C@@H]2C[C@@H]1N(C)C(=O)NC1CCCCC1`?
hcDAF12 agonist: -1; hgDAF12 agonist: -3; ssDAF12 agonist: -1; DAX1 inh-2: -1

How did CN(C)N1C(N)=C(C#N)C(c2cccs2)C2=C1CC(C)(C)CC2=O (centres undefined) do in these assays?
hcDAF12 agonist: 0; hgDAF12 agonist: -3; ssDAF12 agonist: 2.0*; DAX1 inh-2: 0
